Measurements: PubChem BioAssay AID2283123 (EPA ToxCast)
Inconclusive results are not listed. Calls of active or inactive are those of the source. The calls were made as follows: active = hit-call score of the fitted dose curve at least 0.9, where 1 is the maximum; inconclusive = response in the unintended direction; inactive = score below 0.9.

Target: rat CYP2E1, Cyp2e1 (gene 25086) (UniProt P05182)
Assay: NVS_ADME_rCYP2E1: NovaScreen (NVS) CYP450-related Enzyme Activity (ADME) Assay for rat CYP2E1
Method: NVS_ADME_rCYP2E1 is a biochemical, single-readout assay that uses extracted gene-proteins in a cell-free assay. Measurements were taken 1 hour after chemical dosing in a 96-well plate.NVS_ADME_rCYP2E1 is one of one assay component(s) measured or calculated from the NVS_ADME_rCYP2E1 assay. It is designed to make measurements of enzyme activity, a form of enzyme reporter, as detected with fluorescence intensity signals by Fluorescence technology.Data from the assay component NVS_ADME_rCYP2E1 was analyzed into 1 assay endpoint. This assay endpoint, NVS_ADME_rCYP2E1, was analyzed in the positive analysis fitting direction relative to Acetonitrile as the negative control and baseline of activity. Using a type of enzyme reporter, loss-of-signal activity can be used to understand changes in the enzymatic activity as they relate to the gene Cyp2e1. Furthermore, this assay endpoint can be referred to as a primary readout, because this assay has produced multiple assay endpoints where this one serves a enzymatic activity function. To generalize the intended target to other relatable targets, this assay endpoint is annotated to the cyp intended target family, where the subfamily is xenobiotic metabolism.
Binding assays used specific radioligands (tritiated, iodinated) with non-radioactive competitive displacement ligands in agonist or antagonist protocols (as indicated) and various reference compounds and inhibitors to titrate specific binding to receptors and transporters. Most enzyme assays (CYPs, kinases, phosphatases, proteases, HDACs) used recombinant protein and specific substrates (fluorescence mostly, some colorimetric and radioactive) and inhibitors, followed by a biochemical separation of substrate and product. All assays for the biochemical HTS were initially run in duplicate at a single concentration (10 uM for CYP450 assays and 25 uM for all others). Assay-chemical combinations meeting a pre-defined threshold (e.g., 30% inhibition and other criteria defined below) were then run in singleton concentration-response format with maximum concentration of 20 uM for CYPs and 50 uM for all others. Each assay was run with positive and negative controls, and concurrent controls on every plate. The follow-up (secondary) screen tested active chemical-pairs in concentration series, as well as a few additional assays not tested in the primary screen, some selected negative inactives, and several cases re-run in the concentration series for confirmatory purposes.

Chain of rat CYP2E1, Cyp2e1 (gene 25086) (P05182 whole entry, looked up): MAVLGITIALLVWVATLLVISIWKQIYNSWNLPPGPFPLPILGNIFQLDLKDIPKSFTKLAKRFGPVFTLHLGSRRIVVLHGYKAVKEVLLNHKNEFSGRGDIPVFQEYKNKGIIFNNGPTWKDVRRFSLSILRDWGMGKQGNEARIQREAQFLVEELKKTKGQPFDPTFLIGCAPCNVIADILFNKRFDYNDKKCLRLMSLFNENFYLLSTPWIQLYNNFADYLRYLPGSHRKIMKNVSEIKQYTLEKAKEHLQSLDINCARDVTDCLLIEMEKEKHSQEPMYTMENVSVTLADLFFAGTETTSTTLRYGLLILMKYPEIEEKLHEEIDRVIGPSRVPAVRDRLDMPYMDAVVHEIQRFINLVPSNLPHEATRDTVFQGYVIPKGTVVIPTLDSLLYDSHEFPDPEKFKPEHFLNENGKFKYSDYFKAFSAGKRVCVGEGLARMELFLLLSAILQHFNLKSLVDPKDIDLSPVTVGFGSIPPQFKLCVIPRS

| SMILES | outcome | AC50 |
| --- | --- | --- |
| CC(C1CC1)C(O)(Cn1cncn1)c1ccc(Cl)cc1 (stereo not given) | inactive |  |
| COP(=S)(OC)SCn1nnc2ccccc2c1=O | inactive |  |
| COc1nn(CSP(=S)(OC)OC)c(=O)s1 | inactive |  |
| CCOP(=S)(OCC)Oc1ccc2c(C)c(Cl)c(=O)oc2c1 | inactive |  |
| COP(=S)(OC)Oc1ccc([N+](=O)[O-])c(C)c1 | inactive |  |
| CNC(=S)S | inactive |  |
| N#Cc1c[nH]cc1-c1cccc2c1OC(F)(F)O2 |  | 0.254 µM (active) |
| CCCN(CCOc1c(Cl)cc(Cl)cc1Cl)C(=O)n1ccnc1 |  | 2.54 µM (active) |
| C[Si](Cn1cncn1)(c1ccc(F)cc1)c1ccc(F)cc1 |  | 10 µM (active) |
| S=C1NCCN1 | inactive |  |
